# Assay outcomes as filed in PubChem BioAssay.
# KB-V1 MDR tox: kills drug-selected multidrug resistant KB-V1 cells; KB-V1 MDR cells viability, CellTiter-Glo, 72 h; Potency, µM (doses to about 46.1 µM), hits mostly cytotoxic; 3.4% of 400,000 active; note: % is set by controls: 0 for no effect and ±100 for the full control effect; nearly all actives have a fitted effect of over 60% in size
#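 Following 72 h at 37 degrees C with compound, KB-V1 cell viability was read by CellTiter-Glo luminescence, medium being phenol-red-free DMEM plus 10% FBS; concentration-response parameters came from normalized, curve-fitted qHTS data.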
# HT1080-NT tox: kills 2HG-producing HT-1080-NT fibrosarcoma cells. AID 686970. 1.6% of 360,000 active. Potency, µM (doses to about 46.1 µM), inactives show at the highest dose activity, negative = less viability, usual class: cytotoxic. HT-1080-NT fibrosarcoma viability, CellTiter-Glo ATP luminescence, 48 h;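 note: NT is the 2HG producing partner of a matched IDH1 knockdown line; 0% = DMSO-treated cells and -100% = media-only wells without cells; nearly all actives have a fitted effect of over 55% in size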
#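 Fibrosarcoma NT cells, 750 per well in 5% FBS RPMI, were exposed to compound for 48 hours. Viability: CellTiter-Glo luminescence.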
# MCF10A rereplic: inducers of DNA re-replication in MCF 10A breast cells. Potency, µM (top dose mostly 46.1 µM), inactives show at the top dose activity, positive = re-replication, usual class: activators. 2.9% of 350,000 active. AID 624296. MCF 10A DNA re-replication, Hoechst nuclear intensity, 48 h; note: % of control where 0% means no effect; nearly all actives have a fitted effect of over 50% in size
# SW480 rereplic: inducers of DNA re-replication in SW480 colon cancer cells; Potency, µM (titrated, usually from 46.1 µM), inactives show at the highest dose re-replication activation, most hits filed as activators; SW480 DNA re-replication, Hoechst DNA content imaging, 48 h; 1.8% of 340,000 active; AID 624297; note: % of control where 0% means no effect; nearly all actives have a fitted effect of over 55% in size
#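 Image-based DNA-content assay: after two days of treatment, nuclei were labelled with the DNA dye Hoechst and imaged, and hits were compounds raising the count of nuclei showing high fluorescence intensity.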
# HT1080 IDH1KD tx: HT-1080 IDH1 knockdown cell toxicity (counter line). Potency, µM (series often up to 46.1 µM), for the others: top-dose activity, negative = toxicity, usual class: cytotoxic. 2% of 360,000 active. HT-1080 IDH1 knockdown viability, ATP luminescence, 48 h. AID 686971;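 note: 0% = DMSO wells and -100% = cell-free medium wells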
#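 Knockdown cells (IDH1KD HT-1080) received compounds 2 h after plating at 750 cells/well and were kept 48 h at 37 °C in 5% FBS RPMI. A CellTiter-Glo luminescence read gave % activity for curve fitting.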
# KB-3-1 tox: KB-3-1 parental cell cytotoxicity | AID 1347075 | 1.4% of 400,000 active | KB-3-1 viability, CellTiter-Glo ATP luminescence, 72 h | Potency, µM (doses to about 46.1 µM), actives largely listed as cytotoxic; note: % is set by controls: 0 for no effect and ±100 for the full control effect; nearly all actives have a fitted effect of over 60% in size
#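 Using CellTiter-Glo luminescence, growth of non-resistant KB-3-1 adenocarcinoma cells is assessed 72 h after pin-tool compound addition at 37 °C. Normalized responses across the concentration series yield fitted curves.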
# Active calls of the source: *; i = inactive; u = inconclusive; x = no result given; ! = not active in a repeat; [ ] = remark or other dose. Shown are actives, neighbours in structure and some others; about 8% of the full set was active somewhere. Calls come from the whole dose curve; as a rule, active = well fitted curve in the direction sought with a large enough effect; inconclusive = small, poorly fitted or top-dose-only effect, or another doubt; inactive = no such curve, though single readings can be large; an effect the other way counts as inactive or inconclusive. Potency is the fitted concentration of half-maximal effect.
SMILES,KB-V1 MDR tox,HT1080-NT tox,MCF10A rereplic,SW480 rereplic,HT1080 IDH1KD tx,KB-3-1 tox
COc1cccc(N/C(SCc2ccccc2Cl)=C(/C#N)C(=O)NCc2cccs2)c1,14.6µM*,5.4%,23.2%,7.8%,10.9%,i
O=C(Nc1cccc(S(=O)(=O)N2CCCCCC2)c1)c1ccc(Cl)nc1,i,-9.5%,-35.8%,-5.9%,-27.0%,i
CCCc1[nH]nc2c1C(c1ccsc1)C(C#N)=C(N)O2 (stereo not given),i,u,34.1%,4.0%,20.6µM*,i
O=C(O)C(=O)Nc1ncn[nH]1,i,7.1%,x,x,7.1%,i
C#CCOCCOCCOCCNc1nc(N2CCN(C(=O)CCCCCCCCCCNC(=O)Cn3cc(CCCCCN)nn3)CC2)nc(N2CCN(C(=O)CCCCCCCCCCNC(=O)[C@@H]([C@H](C)O)n3cc(C)nn3)CC2)n1,i,-4.9%,150.6%,0.2%,-15.0%,u
Fc1ccc(COc2ccc(Br)cc2CNCc2ccncc2)cc1,2.91µM*,-18.7%,u,19.7%,u,i
CC(C)C(=O)NC(NC(=S)Nc1cccc2cccnc12)C(Cl)(Cl)Cl (stereo not given),23.1µM*,-8.3%,6.0%,1.5%,-7.7%,i
COc1ccc(-c2nc3c(C(=O)NCCN(C)C)cccc3c3ccccc23)cc1,2.31µM*,u,u,u,u,u
COc1ccc2c(CNCCc3ccccc3OC)c(C(=O)O)n(Cc3ccc(F)cc3Cl)c2c1,i,x,x,x,x,20.6µM*
COc1ccccc1Oc1ccc(N/C=C/C(=O)c2ccco2)cc1,i,-22.5%,10.7%,-2.9%,-22.2%,i
Nc1nc2ccc(Cl)cc2cc1C(=O)NCCc1ccc(O)cc1,u,-14.8%,x,x,u,u
CCOc1cc(C#N)c(NC(=O)c2ccc(OC)c(S(=O)(=O)N3CCN(c4ccccc4)CC3)c2)cc1OCC,i,x,x,x,x,i
CCc1ccc(C(=O)NNc2ccc(Cl)cc2)cc1,i,u,18.4%,u,6.51µM*,u
CCOC(=O)c1c(S(=O)(=O)NCC(=O)Nc2ccc(C(C)=O)cc2)c(C)n(C)c1C,i,x,x,x,x,i
C#CCOCCOCCOCCNc1nc(N2CCN(C(=O)CCCCCCCCCCNC(=O)Cn3cc(CCCCCN)nn3)CC2)nc(N2CCN(C(=O)CCCCCCCCCCNC(=O)Cn3cc(C[C@@H](C)O)nn3)CC2)n1,i,u,23.1µM*,0.7%,u,i
CCOC(=O)CNC(=O)Cn1cnc2c(nnn2-c2cccc(OC)c2)c1=O,i,4.6%,14.2%,-13.7%,5.7%,i
CC(Sc1nnc(CN2CCCC2)n1Cc1ccccc1)C(=O)Nc1ccc(F)cc1Cl (stereo not given),i,-4.3%,u,3.66µM*,1.1%,i
N#C/C(=C\c1ccc(C(=O)O)cc1)c1ccccn1,i,0.0%,0.8%,26.0%,-5.4%,i
Cc1ccnc(NC(=S)NC(=O)/C=C/c2ccco2)c1,8.2µM*,u,u,u,u,10.3µM*
CCOC(=O)CNC(=O)C1CCCN(c2ncccn2)C1 (stereo not given),i,-6.7%,16.7%,0.259µM*,4.2%,i
CCOC(=O)c1[nH]c(C)c(C(=O)NCc2ccc(OC)cc2)c1C,i,-0.3%,15.7%,0.2%,-7.1%,i
Fc1ccc(C(c2nnnn2C2CCCC2)N2CCN(Cc3ccccc3)CC2)cc1 (stereo not given),3.66µM*,0.8%,1.1%,-2.4%,11.2%,i
C=CCNC(=O)COc1ccc(N(C)S(=O)(=O)c2ccc(NC(C)=O)cc2)cc1,i,5.1%,1.7%,-7.8%,0.9%,i
COc1ccc(S(=O)(=O)Nc2cccc(N(C)S(C)(=O)=O)c2)cc1C,14.6µM*,-2.9%,-7.8%,-66.9%,7.7%,u
CN1C[C@@H]2[C@@H]3C(=O)N(C)C(=O)[C@@H]3[C@](C)(C1=O)N2C(=O)c1ccc(Cl)c(Cl)c1,i,4.9%,20.1%,-2.5%,4.0%,i
SMILES,KB-V1 MDR tox,HT1080-NT tox,MCF10A rereplic,SW480 rereplic,HT1080 IDH1KD tx,KB-3-1 tox
Cc1cc(N2CCCC2)nc2ccc(NC(=S)NCCCN3CCC(C)CC3)cc12,u,23.1µM*,18.4µM*,u,23.1µM*,i
Cc1ccc(NC(=O)c2c(C)nn(-c3ccccc3)c2Cl)cc1,i,-17.1%,3.9%,0.6%,-12.7%,i
Cc1ccc(/C=N/NC(=O)CSc2nc3ccccc3n2C)s1,14.6µM*,1.1%,u,0.7%,-7.7%,i
c1ccc(CCn2nnnc2C(c2cccnc2)N2CCN(c3ccccc3)CC2)cc1 (stereo not given),10.3µM*,-6.4%,u,0.1%,-3.2%,i
CCOC(=O)c1c(NC(=O)CC2SC(=NC)N(C)C2=O)sc(C)c1C (stereo not given),10.3µM*,-2.5%,u,-8.8%,2.5%,i
CCOc1ccc(S(=O)(=O)N2CCN(C(=S)NCc3ccccc3)CC2)cc1,18.4µM*,26.6%,u,-1.6%,-8.1%,i
O=C(CNC(=O)c1ccccc1)N/N=C/c1ccc([N+](=O)[O-])s1,u,-9.1%,u,u,-3.5%,u
CCC(=O)NC(c1cc(Cl)c2cccnc2c1O)C1CC1 (stereo not given),u,x,8.3%,17.0%[9.22 µM],x,u
CCOC(=O)CSc1nc(C)c(C(C)=O)cc1C(N)=O,i,13.8%,0.4%,-0.7%,-0.8%,i
